# Measured values published in the supplement of paper PMC8728848.
# Many of the other results were omitted from the sample, so the strongest signals are more common in it than they were.
# B1: rPitB (Streptococcus pneumoniae), A0A0I7U739 (protein)
# chain: MSEIEIINAKKIYHDVPVIENLNITIPKGSLFTLLGASGCGKTTLLRMIAGFNSIKDGEFYFDDTKINNMEPSKRNIGLVFQNYAIFPHLTVRDNVAFGLMQKKVPKEELIQQTNKYLELMQIAQYAD
# Columns and labels:
# Assay in all cases: glycan array binding signal (z-score within array); higher = stronger binding
# Conditions in all cases: glycan notation: IUPAC condensed, linker removed
# [1] = target: Fuc(a1-2)Gal(b1-3)GalNAc(a1-3)[Fuc(a1-2)]Gal(b1-4)GlcNAc
# Method in brief: (§1)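 Glycan array data were curated from 3228 arrays in the Consortium for Functional Glycomics database and kept only where the protein sequence was available. Glycan names were converted to IUPAC-condensed notation, and columns mapping to the same glycan were averaged. The binding signal is a within-array Z-score, averaged across arrays of the same protein sequence at different concentrations or buffers and across linkers. Negative Z-scores can be read as non-binding.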
# [2] = target: Fuc(a1-2)Gal(b1-3)GalNAc(b1-4)[Neu5Ac(a2-3)]Gal(b1-4)Glc
# Method in brief: as §1
# [3] = target: Fuc(a1-2)Gal(b1-3)GlcNAc(b1-3)[Gal(b1-4)GlcNAc(b1-6)]Gal(b1-4)Glc
# Method in brief: as §1
# [4] = target: Fuc(a1-2)Gal(b1-3)[Fuc(a1-4)]GlcNAc(b1-3)[Fuc(a1-3)[Gal(b1-4)]GlcNAc(b1-6)]Gal(b1-4)Glc
# Method in brief: as §1
# [5] = target: Fuc(a1-2)Gal(b1-4)GlcNAc(b1-2)[Fuc(a1-2)Gal(b1-4)GlcNAc(b1-4)]Man(a1-3)[Fuc(a1-2)Gal(b1-4)GlcNAc(b1-2)Man(a1-6)]Man(b1-4)GlcNAc(b1-4)GlcNAc
# Method in brief: as §1
# [6] = target: Fuc(a1-2)[Gal(a1-3)]Gal(b1-3)GlcNAc
# Method in brief: as §1
# [7] = target: Fuc(a1-2)[Gal(a1-3)]Gal(b1-4)Glc
# Method in brief: as §1
# [8] = target: Fuc(a1-2)[Gal(a1-4)]Gal(b1-4)GlcNAc
# Method in brief: as §1
# [9] = target: Fuc(a1-2)[GalNAc(a1-3)]Gal(b1-4)Glc
# Method in brief: as §1
# [10] = target: Fuc(a1-2)[GalNAc(a1-3)]Gal(b1-4)GlcNAc
# Method in brief: as §1
# [11] = target: Fuc(a1-2)[GalNAc(a1-3)]Gal(b1-4)GlcNAc(b1-2)Man(a1-3)[Fuc(a1-2)[GalNAc(a1-3)]Gal(b1-4)GlcNAc(b1-2)Man(a1-6)]Man(b1-4)GlcNAc(b1-4)GlcNAc
# Method in brief: as §1
# [12] = target: Fuc(a1-3)[Gal(b1-4)]GlcNAc(b1-4)Gal(b1-4)[Fuc(a1-3)]GlcNAc(b1-4)Gal(b1-4)[Fuc(a1-3)]GlcNAc
# Method in brief: as §1
# Fuc(a1-4)GlcNAc = target: Fuc(a1-4)GlcNAc
# Method in brief: as §1
# Gal(a1-3)Gal(b1-4)Glc = target: Gal(a1-3)Gal(b1-4)Glc
# Method in brief: as §1
# [13] = target: Gal(a1-4)Gal(b1-4)GlcNAc(b1-2)Man(a1-3)[Gal(a1-4)Gal(b1-4)GlcNAc(b1-2)Man(a1-6)]Man(b1-4)GlcNAc(b1-4)GlcNAc
# Method in brief: as §1
# Gal(b1-3)GlcNAc = target: Gal(b1-3)GlcNAc
# Method in brief: as §1
# [14] = target: Gal(b1-3)GlcNAc(b1-2)Man(a1-3)[Gal(b1-3)GlcNAc(b1-2)Man(a1-6)]Man(b1-4)GlcNAc(b1-4)GlcNAc
# Method in brief: as §1
# [15] = target: Gal(b1-3)GlcNAc(b1-2)Man(a1-3)[Gal(b1-3)GlcNAc(b1-2)Man(a1-6)]Man(b1-4)GlcNAc(b1-4)[Fuc(a1-6)]GlcNAc
# Method in brief: as §1
# [16] = target: Gal(b1-3)[Fuc(a1-4)]GlcNAc(b1-2)Man(a1-3)[Gal(b1-3)[Fuc(a1-4)]GlcNAc(b1-2)Man(a1-6)]Man(b1-4)GlcNAc(b1-4)GlcNAc
# Method in brief: as §1
# [17] = target: Gal(b1-3)[Fuc(a1-4)]GlcNAc(b1-2)Man(a1-3)[Gal(b1-3)[Fuc(a1-4)]GlcNAc(b1-2)Man(a1-6)]Man(b1-4)GlcNAc(b1-4)[Fuc(a1-6)]GlcNAc
# Method in brief: as §1
# [18] = target: Gal(b1-3)[Neu5Ac(a2-6)]GalNAc
# Method in brief: as §1
# [19] = target: Gal(b1-3)[Neu5Ac(a2-6)]GlcNAc(b1-6)Gal(b1-4)Glc
# Method in brief: as §1
# [20] = target: Gal(b1-4)GlcNAc(b1-2)Man(a1-3)[Gal(b1-4)GlcNAc(b1-2)Man(a1-6)]Man(b1-4)GlcNAc(b1-4)[Fuc(a1-6)]GlcNAc
# Method in brief: as §1
# [21] = target: Gal(b1-4)GlcNAc(b1-2)Man(a1-3)[GlcNAc(b1-2)Man(a1-6)]Man(b1-4)GlcNAc(b1-4)GlcNAc
# Method in brief: as §1
# [22] = target: Gal(b1-4)GlcNAc(b1-6)Gal(b1-4)GlcNAc
# Method in brief: as §1
# [23] = target: Gal3S(b1-3)[Fuc(a1-4)]GlcNAc
# Method in brief: as §1
# Gal3S(b1-4)Glc6S = target: Gal3S(b1-4)Glc6S
# Method in brief: as §1
# Gal3S(b1-4)GlcNAc6S = target: Gal3S(b1-4)GlcNAc6S
# Method in brief: as §1
# Gal3S6S(b1-4)GlcNAc6S = target: Gal3S6S(b1-4)GlcNAc6S
# Method in brief: as §1
# Gal6S(b1-3)GlcNAc6S = target: Gal6S(b1-3)GlcNAc6S
# Method in brief: as §1
# Gal6S(b1-4)GlcNAc6S = target: Gal6S(b1-4)GlcNAc6S
# Method in brief: as §1
# GalNAc(b1-6)GalNAc = target: GalNAc(b1-6)GalNAc
# Method in brief: as §1
# Glc(b1-6)Glc = target: Glc(b1-6)Glc
# Method in brief: as §1
# GlcA(b1-3)GlcNAc = target: GlcA(b1-3)GlcNAc
# Method in brief: as §1
# [24] = target: GlcNAc(a1-4)Gal(b1-4)GlcNAc(b1-3)Gal(b1-4)[Fuc(a1-3)]GlcNAc(b1-3)Gal(b1-4)[Fuc(a1-3)]GlcNAc
# Method in brief: as §1
# [25] = target: GlcNAc(b1-2)Man(a1-3)[GlcNAc(b1-4)][GlcNAc(b1-2)Man(a1-6)]Man(b1-4)GlcNAc(b1-4)GlcNAc
# Method in brief: as §1
# [26] = target: GlcNAc(b1-2)[GlcNAc(b1-4)]Man(a1-3)[GlcNAc(b1-4)][GlcNAc(b1-2)Man(a1-6)]Man(b1-4)GlcNAc(b1-4)GlcNAc
# Method in brief: as §1
# [27] = target: Neu5Ac(a2-3)Gal(b1-3)GalNAc(b1-3)Gal(a1-4)Gal(b1-4)Glc
# Method in brief: as §1
# [28] = target: Neu5Ac(a2-3)Gal(b1-3)GlcNAc(b1-3)Gal(b1-3)GlcNAc
# Method in brief: as §1
# [29] = target: Neu5Ac(a2-3)Gal(b1-3)[Fuc(a1-4)]GlcNAc(b1-3)Gal(b1-3)[Fuc(a1-4)]GlcNAc
# Method in brief: as §1
# [30] = target: Neu5Ac(a2-3)Gal(b1-4)GlcNAc(b1-3)Gal(b1-3)GlcNAc
# Method in brief: as §1
# [31] = target: Neu5Ac(a2-3)Gal(b1-4)GlcNAc(b1-6)[Neu5Ac(a2-3)Gal(b1-3)]GalNAc
# Method in brief: as §1
# [32] = target: Neu5Ac(a2-3)Gal(b1-4)[Fuc(a1-3)]GlcNAc(b1-3)GalNAc
# Method in brief: as §1
# [33] = target: Neu5Ac(a2-3)Gal(b1-4)[Fuc(a1-3)]GlcNAc(b1-6)[Gal(b1-3)]GalNAc
# Method in brief: as §1
# [34] = target: Neu5Ac(a2-3)[GalNAc(b1-4)]Gal(b1-4)GlcNAc(b1-3)GalNAc
# Method in brief: as §1
# [35] = target: Neu5Ac(a2-6)Gal(b1-4)GlcNAc(b1-2)Man(a1-3)[GlcNAc(b1-2)Man(b1-4)GlcNAc(b1-2)Man(a1-6)]Man(b1-4)GlcNAc(b1-4)GlcNAc
# Method in brief: as §1
# [36] = target: Neu5Ac(a2-6)Gal(b1-4)GlcNAc(b1-2)Man(a1-3)[Man(a1-6)]Man(b1-4)GlcNAc(b1-4)GlcNAc
# Method in brief: as §1
# [37] = target: Neu5Ac(a2-6)Gal(b1-4)GlcNAc(b1-3)Gal(b1-4)GlcNAc(b1-3)Gal(b1-4)GlcNAc
# Method in brief: as §1
# [38] = target: Neu5Ac(a2-6)Gal(b1-4)GlcNAc(b1-3)Gal(b1-4)[Fuc(a1-3)]GlcNAc(b1-3)Gal(b1-4)[Fuc(a1-3)]GlcNAc
# Method in brief: as §1
# [39] = target: Neu5Ac(a2-8)Neu5Ac(a2-3)[Gal(b1-3)GalNAc(b1-4)]Gal(b1-4)Glc
# Method in brief: as §1
binder,measurement,setting,value
B1,glycan array binding signal (z-score),[1],-0.708
same,glycan array binding signal (z-score),[2],-0.128
same,glycan array binding signal (z-score),[3],-0.397
same,glycan array binding signal (z-score),[4],0.227
same,glycan array binding signal (z-score),[5],0.316
same,glycan array binding signal (z-score),[6],-0.113
same,glycan array binding signal (z-score),[7],1.11
same,glycan array binding signal (z-score),[8],-0.108
same,glycan array binding signal (z-score),[9],-0.271
same,glycan array binding signal (z-score),[10],-0.509
same,glycan array binding signal (z-score),[11],0.481
same,glycan array binding signal (z-score),[12],3.03
same,glycan array binding signal (z-score),Fuc(a1-4)GlcNAc,-0.579
same,glycan array binding signal (z-score),Gal(a1-3)Gal(b1-4)Glc,-0.617
same,glycan array binding signal (z-score),[13],1.43
same,glycan array binding signal (z-score),Gal(b1-3)GlcNAc,-0.704
same,glycan array binding signal (z-score),[14],0.944
same,glycan array binding signal (z-score),[15],0.638
same,glycan array binding signal (z-score),[16],3.68
same,glycan array binding signal (z-score),[17],2.09
same,glycan array binding signal (z-score),[18],0.092
same,glycan array binding signal (z-score),[19],-0.142
same,glycan array binding signal (z-score),[20],0.8
same,glycan array binding signal (z-score),[21],-0.568
same,glycan array binding signal (z-score),[22],-0.596
same,glycan array binding signal (z-score),[23],-0.575
same,glycan array binding signal (z-score),Gal3S(b1-4)Glc6S,0.112
same,glycan array binding signal (z-score),Gal3S(b1-4)GlcNAc6S,0.471
same,glycan array binding signal (z-score),Gal3S6S(b1-4)GlcNAc6S,-0.233
same,glycan array binding signal (z-score),Gal6S(b1-3)GlcNAc6S,0.052
same,glycan array binding signal (z-score),Gal6S(b1-4)GlcNAc6S,0.24
same,glycan array binding signal (z-score),GalNAc(b1-6)GalNAc,-0.608
same,glycan array binding signal (z-score),Glc(b1-6)Glc,-0.176
same,glycan array binding signal (z-score),GlcA(b1-3)GlcNAc,5.72
same,glycan array binding signal (z-score),[24],3.89
same,glycan array binding signal (z-score),[25],-0.914
same,glycan array binding signal (z-score),[26],-1.01
same,glycan array binding signal (z-score),[27],-0.604
same,glycan array binding signal (z-score),[28],-0.301
same,glycan array binding signal (z-score),[29],2.33
same,glycan array binding signal (z-score),[30],-0.394
same,glycan array binding signal (z-score),[31],0.027
same,glycan array binding signal (z-score),[32],4.13
same,glycan array binding signal (z-score),[33],2.86
same,glycan array binding signal (z-score),[34],-0.463
same,glycan array binding signal (z-score),[35],-0.255
same,glycan array binding signal (z-score),[36],0.505
same,glycan array binding signal (z-score),[37],0.323
same,glycan array binding signal (z-score),[38],0.032
same,glycan array binding signal (z-score),[39],-0.053
